# Source: PubChem BioAssay
# KB-V1 MDR tox: qHTS assay for MDR1-selective chemotherapeutics: Primary screen using the drug-selected MDR subline cells KB-V1 | KB-V1 MDR cells viability, CellTiter-Glo, 72 h | Potency, µM (doses to about 46.1 µM), usual class: cytotoxic | 3.4% of 400,000 active | AID 1347076, 2019; note: nearly all actives have a fitted effect of over 60% in size
#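 KB-V1, DMEM (no phenol red) + 10% FBS; cpd pin-transferred, titration series; 72 h, 37 degrees C; CellTiter-Glo, luminescence. Data normalized, curve-fit.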
# HT1080NT lethal: qHTS for induction of synthetic lethality in tumor cells producing 2HG: qHTS for the HT-1080-NT fibrosarcoma cell line; 1.6% of 360,000 active; HT-1080-NT fibrosarcoma viability, CellTiter-Glo ATP luminescence, 48 h; Potency, µM (top dose mostly 46.1 µM), usual class: cytotoxic;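 note: NT is the 2HG producing partner of a matched IDH1 knockdown line; nearly all actives have a fitted effect of over 55% in size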
#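 Compounds were tested in concentration-response format on HT-1080-NT cells for 48 hours at 37 degrees C. Cell viability came from CellTiter-Glo luminescence; curves were classified by r2, response magnitude and activity.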
# TDP1 cell noCPT: qHTS for Inhibitors of human tyrosyl-DNA phosphodiesterase 1 (TDP1): qHTS in cells in absence of CPT | 15% of 420,000 active | Potency, µM (top dose mostly 46.2 µM), actives largely listed as inhibitors | DT40 Tdp1-/- hTDP1 cells, no CPT, ATP luminescence, 48 h; note: nearly all actives have a fitted effect of over 55% in size
#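 Stably hTDP1-transfected Tdp1-null chicken DT40 cells were treated with library compounds minus camptothecin and grown for at least 48 hr at 37 °C, after which cellular ATP was quantified by luminescence.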
# TDP1 cell CPT: qHTS for Inhibitors of human tyrosyl-DNA phosphodiesterase 1 (TDP1): qHTS in cells in presence of CPT. chicken DT40 Tdp1-/-;hTDP1 cells + 20 nM CPT, ATP luminescence, 48 h. Potency, µM (titrated, usually from 46.2 µM), usual class: inhibitors. 12% of 420,000 active. AID 686979, 2013; note: nearly all actives have a fitted effect of over 55% in size
#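 Chicken DT40 Tdp1-/- cells stably complemented with human TDP1 were seeded at 400 cells/well in medium containing 20 nM camptothecin, exposed to pin-transferred compounds, and grown at 37 °C for at least 48 hr. Viability was read as ATP luminescence.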
# KB-3-1 tox: qHTS assay for MDR1-selective chemotherapeutics: Primary screen using the parental adenocarcinoma cell KB-3-1; KB-3-1 viability, CellTiter-Glo ATP luminescence, 72 h; Potency, µM (doses to about 46.1 µM), most hits filed as cytotoxic; 1.4% of 400,000 active; note: nearly all actives have a fitted effect of over 60% in size
#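 Using CellTiter-Glo luminescence, growth of non-resistant KB-3-1 adenocarcinoma cells is assessed 72 h after pin-tool compound addition at 37 °C. Normalized responses across the concentration series yield fitted curves.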
# HT1080 IDH1KD tx: qHTS for induction of synthetic lethality in tumor cells producing 2HG: qHTS for the HT-1080-IDH1KD cell line; HT-1080 IDH1 knockdown viability, ATP luminescence, 48 h; 2% of 360,000 active; Potency, µM (series often up to 46.1 µM), hits mostly cytotoxic
#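 After a 2 h attachment period, IDH1KD HT-1080 cells took pin-transferred compound for 48 h at 37 °C; ATP-based luminescence after 10 min room-temperature reagent incubation reported viability.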
# Numbers stand for hits; - = inactive; ? = inconclusive; . = no result shown; [ ] = another dose, or the depositor's remark. Rows were chosen to be rich in hits. Some 19% of all compounds tested hit in one or more screens of this group. Calls come from the whole dose curve; as a rule, active = well fitted curve in the direction sought with a large enough effect; inconclusive = small, poorly fitted or top-dose-only effect, or another doubt; inactive = no such curve, though single readings can be large; an effect the other way counts as inactive or inconclusive.
SMILES,KB-V1 MDR tox,HT1080NT lethal,TDP1 cell noCPT,TDP1 cell CPT,KB-3-1 tox,HT1080 IDH1KD tx
O=Cc1ccc(O)cc1,-,.,-,-,-,.
COc1ccc(S(=O)(=O)N2CCOCC2)cc1NC(=O)c1c(-c2ccccc2)noc1C,-,-,-,-,-,-
N#Cc1c(-c2ccccc2)c(-c2ccccc2)nn(CC(=O)NNC(=O)Nc2ccc(Cl)cc2)c1=O,-,6.5µM,23µM,?,18µM,5.8µM
Clc1ccccc1-c1ccc2ncnc(NCc3cccnc3)c2c1,-,.,?,?,-,.
Cc1ccc2c(c1)-c1nc(-c3ccc(Cl)cc3)cc(-c3coc4ccccc4c3=O)c1CO2,-,.,-,-,-,.
COc1ccccc1C(=O)NC(=O)Nc1nc(-c2ccccc2)cc(C(F)(F)F)n1,-,-,?,15µM,-,-
O=C(C1CCN(S(=O)(=O)c2cccc3nsnc23)CC1)N1CCc2ccccc21,?,-,?,?,-,-
O=C(CCNc1ccc(F)cc1)c1ccco1,-,-,7.31µM,3.26µM,?,-
Cc1ccc(CNC(=O)NCc2noc3ccc(C)cc23)cc1,-,.,?,?,-,.
COC1=CC(=O)C[C@@H](C)[C@]12Oc1c(Cl)c(OC)cc(OC)c1C2=O,?,?,17µM,?,-,?
COC(=O)C(=Cc1ccncc1)c1cccc2ccccc12,?,-,13µM,6.5µM,-,-
COc1ccc(-c2nc3c(=O)n(C)c(=O)nc-3n(C)n2)cc1,4.61µM,.,0.447µM,0.0891µM,0.651µM,.
O=C(NCCCCCCNC(=O)c1cccs1)c1cccs1,?,-,?,-,-,-
CC(=O)Nc1ccc(OCC(O)Cn2c(C)nc3ccccc32)cc1 (configuration not stated),-,-,?,?,-,-
CCCS(=O)(=O)c1c(S(=O)(=O)CCC)c2cc(C(C)(C)C)ccn2c1C(=O)c1ccccc1,-,.,16µM,18µM,-,.
CN1/C(=C\C(=S)NC(=O)c2ccccc2Cl)C(C)(C)c2ccccc21,-,-,4.61µM,7.31µM,?,-
CC1=C(C(=O)OC2CCCCCC2)C(c2ccc(Cl)cc2)CC(=O)N1 (configuration not stated),-,.,?,?,-,.
COc1ccc(NS(=O)(=O)c2ccc(N3CCOCC3)c(NC(=O)c3cccc(F)c3)c2)cc1,-,-,8.2µM,9.2µM,?,?
CC(C)c1cccc(-c2csc(C(O)c3ccco3)n2)c1 (configuration not stated),-,-,?,?,-,-
COc1ccc(N2CC(NC(=O)/C=C\c3ccc(OC)c(OC)c3)CC2=O)cc1 (configuration not stated),.,.,-,-,.,.
COc1ccc(C)c2sc(N(CCN(C)C)C(=O)c3cccc(N4C(=O)CCC4=O)c3)nc12,-,-,-,-,-,-
CCNCc1cc(Cl)c(OCc2ccccc2)c(OCC)c1,-,16µM,?,?,-,?
COc1ccc(CNc2oc(-c3ccc(COc4ccc(Cl)cc4)o3)nc2C#N)cc1,-,.,?,-,-,.
Cc1nn(C)c(Cl)c1CN1CCC(CO)(CCOc2ccccc2)CC1,?,-,?,-,-,-
COc1ccccc1OCCC(=O)NCc1ccc2c(c1)OCO2,-,-,?,?,-,-
SMILES,KB-V1 MDR tox,HT1080NT lethal,TDP1 cell noCPT,TDP1 cell CPT,KB-3-1 tox,HT1080 IDH1KD tx
Cc1cccc(NS(=O)(=O)c2ccc(-c3cnc(C4CC4)o3)cc2)c1C,?,?,0.01µM,0.0073µM,0.18µM,?
CN(Cc1ccco1)C(=O)Cn1nc(-c2ccc(Cl)cc2)ccc1=O,-,-,?,?,-,-
Cc1ccc(NS(=O)(=O)c2ccc(NC(=O)N3CCCC3)cc2)cc1C,-,.,-,-,-,.
COc1ccc(N(CC(=O)Nc2ccccc2C(=O)N2CCCC2)S(=O)(=O)c2ccccc2)cc1,?,-,16µM,21µM,-,-
COc1ccccc1N(C(=O)c1cncc(Br)c1)c1nc(-c2ccc(C)cc2)cs1,-,-,18.4µM,20.6µM,-,-
CCCCSc1nnc2c(n1)OC(c1ccc(Br)s1)N(C(C)=O)c1ccccc1-2 (configuration not stated),-,.,?,?,-,.
O=C(NCc1ccco1)c1ccc2c(c1)N(Cc1ccccc1F)C(=O)c1ccccc1S2=O (configuration not stated),-,.,?,-,-,.
CCCN1CCC(C)(C(=O)Nc2cccc(OC(C)C)c2)C1 (configuration not stated),-,-,-,-,-,-
CCN(CC)C(=O)C1=C(C)N(CCCOC)C(=O)C(CC(=O)NCCc2ccccn2)C1 (configuration not stated),-,-,-,-,-,-
Clc1cccc(-c2nc(NCCN3CCOCC3)c3ccccc3n2)c1,20.6µM,?,?,?,-,?
CC(C)c1ccc(NC(=O)CSC2=Nc3ccccc3C3=NC(CC(=O)NCc4ccco4)C(=O)N23)cc1 (configuration not stated),-,.,?,?,-,.
CCCCN(C)C(=O)CN1C(=O)CCn2nc(-c3cn(C)c4ccccc34)cc21,-,.,-,?,-,.
O=S(=O)(NCC1CCCO1)c1ccc(S(=O)(=O)N(Cc2ccccc2F)C2CCCCC2)cc1 (configuration not stated),?,?,?,13µM,-,-[9.24 µM]
CC(C)Oc1cccc(C(=O)C2CCCN(Cc3ccc4nonc4c3)C2)c1 (configuration not stated),?,-,-,-,-,-
Cc1cccc(C(=O)NNC(=O)c2cc3cc4ccccc4nc3s2)c1,-,?,?,?,-,21µM
CC(C)(Oc1ccc(Cl)cc1)C(=O)Nc1ccc(-c2nc3ncccc3o2)cc1,-,.,18µM,16µM,-,.
COc1cc(-c2cc(C(=O)Nc3cc(S(=O)(=O)N4CCOCC4)ccc3C)c3ccccc3n2)cc(OC)c1OC,?,-,12µM,16µM,-,-
Oc1ccccc1-c1nc(N2CCCC2)c2ccccc2n1,-,-,-,-,-,-
Cc1nc(N)nc(N)c1Oc1ccc(Cl)cc1,-,?,?,9.2µM,-,-
c1ccc2c(c1)NCC1CCCN21 (configuration not stated),-,-,16µM,21µM,-,-
COc1ccc(CNC(=O)CCn2cccn2)cc1,-,.,-,-,-,.
